Screens from PubChem.
A selection: hits, their analogues and other compounds. The true share with any hit is near 5.7%.
KB-3-1 cytotox: qHTS assay for MDR1-selective chemotherapeutics: Primary screen using the parental adenocarcinoma cell KB-3-1; KB-3-1 viability, CellTiter-Glo ATP luminescence, 72 h; Potency, µM (series often up to 46.1 µM), actives largely listed as cytotoxic; 1.4% of 400,000 active; AID 1347075, 2019; further: potency means the concentration at half of the fitted maximal effect; nearly all actives have a fitted effect of over 60% in size
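KB-3-1 parental drug-naive adenocarcinoma cells in DMEM/10% FBS, incubated 72 h at 37 C with pin-transferred compounds across a concentration series. Viability by CellTiter-Glo luminescence; concentration-response curves fitted after normalization.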
A549 tox: Nrf2 qHTS screen for inhibitors: counterscreen for cytotoxicity. Potency, µM (titrated, usually from 46 µM), for the others: top-dose activity change, negative = cytotoxicity, actives largely listed as inhibitors. A549 ARE-Fluc cells, CellTiter-Fluor viability, 18-24 h. 0.16% of 390,000 active; further: potency means the concentration at half of the fitted maximal effect
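A549 ARE_Fluc cells in 5% FBS OPTI-MEM were exposed to compounds in concentration-response for 18-24 h at 37 deg C. Viability was read by CellTiter-Fluor fluorescence (Ex 405/Em 525) after 30 min, before the luciferase read.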
Nrf2 block: Nrf2 qHTS screen for inhibitors; 2.1% of 360,000 active; A549 ARE-Fluc reporter, luciferase luminescence, 18-24 h; AID 504444, 2011; Potency, µM (titrated, usually from 46 µM), for inactives: at the top dose activity change, negative = inhibition, usual class: inhibitors; further: potency means the concentration at half of the fitted maximal effect; nearly all actives have a fitted effect of over 60% in size
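Concentration-response testing used A549 ARE_Fluc cells at 5000 cells/well. Following an 18-24 h compound incubation, viability was read by fluorescence (Ex 405/Em 525) and luciferase output by luminescence.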
Giardia killer: Small Molecules that selectively kill Giardia lamblia: qHTS | Giardia lamblia trophozoite viability | activity change, % at 7.66 µM, hits read low | 0.15% of 340,000 active | AID 540267, 2011; in the data active means activity change below about -80%; inconclusive means between about -30% and that limit;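 further: parasites exposed to compound for two days anaerobically before the ATP read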
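Giardia trophozoites, 100 cells per well, were exposed to compounds for 48 hrs at 37 deg C under anaerobic conditions; viability was then read as ATP content by bioluminescence after 15-30 min at room temperature.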
PI4K2A block: qHTS for small molecular inhibitors of PI4K2A | Phosphatidylinositol 4-kinase type 2-alpha (Homo sapiens), Q9BTU6 | purified PI4K2A, ADP-Glo luminescence, 1 h; hits give low values | activity change, negative = inhibition, % at 76.9 µM | 0.13% of 420,000 active | AID 1346378, 2018; in the data active means activity change below about -50%; inconclusive means mostly about -30% to -49%;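 further: -100% = wells without enzyme as full effect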
Target sequence (Q9BTU6 whole entry, looked up): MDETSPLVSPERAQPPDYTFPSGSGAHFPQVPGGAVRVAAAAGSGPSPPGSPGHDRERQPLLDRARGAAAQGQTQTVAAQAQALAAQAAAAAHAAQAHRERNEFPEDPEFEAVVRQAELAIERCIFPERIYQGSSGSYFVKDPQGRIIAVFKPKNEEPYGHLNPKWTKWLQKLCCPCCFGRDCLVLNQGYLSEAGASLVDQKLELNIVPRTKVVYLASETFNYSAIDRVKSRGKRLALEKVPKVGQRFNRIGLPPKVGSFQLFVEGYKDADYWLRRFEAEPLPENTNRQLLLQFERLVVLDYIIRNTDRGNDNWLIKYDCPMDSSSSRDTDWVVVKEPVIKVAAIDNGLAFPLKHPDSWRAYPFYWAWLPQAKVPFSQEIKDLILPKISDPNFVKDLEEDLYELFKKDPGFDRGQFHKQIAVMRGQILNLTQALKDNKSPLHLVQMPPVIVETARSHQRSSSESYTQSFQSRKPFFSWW
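Compounds are screened against recombinant PI4K2A using PI as substrate and ATP, the latter dispensed at 300 microM. Reactions run one hour at ambient temperature before ADP-Glo detection; full inhibition defined by wells lacking enzyme.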
KB-V1 cytotox: qHTS assay for MDR1-selective chemotherapeutics: Primary screen using the drug-selected MDR subline cells KB-V1. 3.4% of 400,000 active. AID 1347076, 2019. Potency, µM (doses to about 46.1 µM), actives largely listed as cytotoxic. KB-V1 MDR cells viability, CellTiter-Glo, 72 h; further: potency means the concentration at half of the fitted maximal effect; nearly all actives have a fitted effect of over 60% in size
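Cytotoxicity toward P-gp-expressing KB-V1 cells was determined as loss of CellTiter-Glo luminescence after 72 h at 37 degrees C. Compounds were tested in quantitative HTS format across a concentration range, with curves fitted to normalized data.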
The depositor's hits bear a star; i = inactive; ? = inconclusive; . = no result shown; ! = not active in a repeat. Unless noted, the call rests on the fitted dose curve; in most records, active means well fitted curve in the direction sought with a large enough effect; inconclusive means small, poorly fitted or top-dose-only effect, or another doubt; inactive means no such curve, though single readings can be large; an effect the other way counts as inactive or inconclusive. Unless noted, on the % scale 0 is the no-effect control and ±100 the full control effect.

SMILES | KB-3-1 cytotox | A549 tox | Nrf2 block | Giardia killer | PI4K2A block | KB-V1 cytotox
O=C(N/N=C/c1ccc([N+](=O)[O-])s1)C(O)c1ccccc1 (centres undefined) | ? | ? | 5.2µM* | ? | -5 | i
COc1ccc(CCNc2ccc(N3C(=O)CC(C)C3=O)cc2[N+](=O)[O-])cc1OC (centres undefined) | i | -30% | 15µM* | -6 | 2 | i
COc1cc(C=NNC(=O)c2ccccc2-n2cccc2)ccc1O | ? | -4% | 2% | -6 | 0 | i
N#Cc1c(-n2ncnc2-c2ccccc2Cl)sc2c1CCCCC2 | i | -2% | ? | . | 0 | i
OC(c1ccccc1)(c1ccccc1)C1CCN(CCCNc2cccc(OC(F)(F)F)c2)CC1 | . | . | . | . | 3 | .
c1ccc(CCNc2ncnc3sccc23)nc1 | ? | ? | 8.2µM* | -11 | 14 | ?
C=CCn1c(NS(=O)(=O)c2ccccc2)c(S(=O)(=O)c2ccc(C)cc2)c2nc3ccccc3nc21 | ? | -13% | ? | 15 | -30 | 13µM*
C[N+](C)(CC#Cc1ccccc1)CC(=O)c1ccccc1 | ? | 10% | -15% | -8 | 0 | ?
Cc1ccc(S(=O)(=O)c2nc(Nc3ccccc3)sc2Cl)cc1 | ? | -18% | ? | 7 | 2 | i
C[C@@H]1O[C@H](C2CCCC2)Cc2[nH]c(=S)[nH]c(=O)c21 | 16µM* | . | . | . | 1 | ?
COc1ccc(/C=N/NC(=O)c2ccc3ccccc3c2)cc1OS(=O)(=O)c1ccc(NC(C)=O)cc1 | ? | -28% | 12µM* | 5 | -2 | i
Cc1cc(Br)ccc1NC(=O)CSc1c2c(nc3ccccc13)CCC2 | . | -11% | -16% | . | -9 | .
CNc1nc(N)c([N+](=O)[O-])c(Nc2cccc(OC)c2)n1 | . | . | . | . | 1 | .
COc1ccc(CCN2CCC(CNC(=O)c3cnn(-c4ccccc4)c3C3CCN(C(=O)OC(C)(C)C)CC3)CC2)cc1 | 16µM* | -7% | ? | . | 0 | ?
COC(=O)c1ccc(-n2nnc(-c3nc(-c4ccc5c(c4)OCO5)no3)c2C)cc1 | . | 5% | ? | . | -6 | .
O=S(=O)(c1ccc(-n2cnnn2)cc1)N1CCN(c2cccc(C(F)(F)F)c2)CC1 | . | 1% | 24% | . | -1 | .
O=C1ON=C(c2ccc(Cl)cc2)/C1=C/c1ccc(O)cc1 | i | -21% | -1% | 13 | -10 | 21µM*
Cn1c(C2CC(=O)N(Cc3ccccc3)C2)nc2ccccc21 (centres undefined) | i | 0% | ? | 5 | 6 | i
O=C(NCc1nnnn1-c1ccc(F)cc1)c1ccc([N+](=O)[O-])o1 | 18µM* | -14% | -14% | -95* | -3 | ?
CC(=O)c1c(C)[nH]c(C(=O)Nc2nc(-c3ccc(Cl)cc3)cs2)c1C | ? | 1% | ? | -5 | 6 | ?
O=C(NCc1ccco1)C1CCN(S(=O)(=O)N2CCOCC2)CC1 | i | 11% | 4% | -2 | -85* | i
O=c1[nH]c(=O)n([C@H]2C[C@@H](O)[C@@H](CO)O2)cc1C=CBr | . | . | . | . | 1 | .
CN1C(=O)/C(=C/c2ccc(O)c([N+](=O)[O-])c2)N(C)C1=S | i | 1% | ? | -91* | -6 | i
NCCC(=O)Nc1ccc(Cl)cc1C(=O)c1ccc[nH]1 | . | . | . | . | -2 | .
O=S(=O)(c1ccccc1Cl)N1CCCC1c1nc(-c2ccccc2Cl)no1 (centres undefined) | i | -16% | 16µM* | 7 | -6 | ?
SMILES | KB-3-1 cytotox | A549 tox | Nrf2 block | Giardia killer | PI4K2A block | KB-V1 cytotox
COc1cc(C2=NOC(C(=O)Nc3ccc(C(C)=O)cc3)C2)cc(OC)c1OC (centres undefined) | i | 10% | 6% | 4 | 1 | i
Cc1c(C(=O)NCc2ccc(C(C)C)cc2)sc(=O)n1Cc1cccc(F)c1 | i | . | . | . | 6 | i
COc1ccc(C2=CC(c3ccc(F)cc3)n3nnnc3N2)cc1 (centres undefined) | i | 5% | 21% | -15 | 0 | i
Cc1ccc(NC(=O)c2ccc(F)c(S(=O)(=O)N3CCOCC3)c2)cc1F | i | -23% | 13µM* | -1 | 6 | 3.7µM*
CCOC(=O)c1c(C)oc2nc(C)nc(NC(C)c3ccccc3)c12 (centres undefined) | i | 9% | ? | . | 1 | i
COc1ccc(OC)c(C(=O)CSc2nnc(SCc3cccc4ccccc34)s2)c1 | . | . | . | . | -4 | .
CN(C)S(=O)(=O)c1cccc(NC(=O)c2cccc(S(=O)(=O)N3CCCCC3)c2)c1 | ? | 7% | -26% | -1 | 5 | 18µM*
O=C(Nn1c(C2CCCCC2)nc2ccccc2c1=O)c1ccc([N+](=O)[O-])cc1 | i | ? | 23µM* | 20 | 0 | ?
O=C(NCc1ccncc1)C(=O)NCC(c1ccco1)N1CCN(c2ccccc2F)CC1 (centres undefined) | i | -1% | -16% | 1 | 7 | 2.3µM*
CCOc1ccc(C(C)=O)cc1N1C(=O)C2C3C=CC(C3=C(C)C)C2C1=O (centres undefined) | i | 14% | 5% | -2 | 1 | 16µM*
CC(=O)c1ccc(OCCCC(=O)N2CCN(S(=O)(=O)c3cc(C)ccc3C)CC2)cc1 | i | 1% | ? | -4 | 4 | i
O=C(c1ccco1)N1CCN(C(=O)c2sccc2-c2ccccc2)CC1 | i | -10% | -15% | -22 | 3 | 12µM*
Cc1ccc(/C=C2\SC(=S)N(CCCC(=O)NC3CCCC3)C2=O)cc1 | i | 8% | 10µM* | -6 | 2 | i
COC(=O)c1ccccc1S(=O)(=O)Nc1cc(=O)c2ccccc2[nH]1 | i | 13% | ? | . | . | i
COc1ccccc1C(=O)NC(C)C(c1cccs1)N1CCN(C)CC1 (centres undefined) | i | 10% | 4% | -5 | 2 | 18µM*
CCOC(=O)C1=NOC(C(=O)NC2CCCC2)(C(=O)C2CC2)C1 (centres undefined) | . | . | . | . | -1 | .
COC(=O)c1cc(NC(=O)NC2CCCCN(Cc3ccc(Cl)cc3)C2=O)cc(C(=O)OC)c1 (centres undefined) | . | . | . | . | -5 | .
O=C(CSc1nc2cc(Cl)ccc2s1)NC1CCCc2ccccc21 (centres undefined) | i | -4% | 0% | 14 | 1 | 16µM*
O=C(Nc1ccc(-c2nc3ccccc3o2)cc1)C1CCCO1 (centres undefined) | ? | 0% | . | -28 | ? | 10µM*
